Several values for one entry are separate records, joined by “and”; a condition that tells them apart may be missing. Equal values may be shown once. In all, about 5,500 compounds went through this assay and about 2,000 (36%) were called active. Another 18% or so got no clear call; they are omitted. Cut-off read from the data, not from the text of the source: active = normalized growth mostly below about 0.91 (no sharp cut-off); inconclusive = no clear call, values can overlap the other calls; inactive = mostly above about 0.92. The list shows a part of the results.
Test: chemical genetic growth profiling, strain panel (AID 1159580);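 note: tested at 20 µM; growth read once vehicle control cultures reached saturation at 30 °C; 1 = growth at the plate median or of vehicle wells; lower values mean less growth of the strain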
Conditions: S. cerevisiae deletion strains, growth OD

Measured: normalized growth

C=C1c2cccc(O)c2C(O)=C2C(=O)[C@]3(O)C(O)=C(C(N)=O)C(=O)[C@@H](N(C)C)[C@@H]3[C@@H](O)[C@H]12
inactive: locus YAL013W, strain DEP1, stronger effect = lower value 0.997 | locus YAL021C, strain ccr4, stronger effect = lower value 1.02 | locus YAL026C, strain drs2, stronger effect = lower value 1.01 | locus YAL030W, strain snc1, stronger effect = lower value 1.01 | locus YBL061C, strain skt5, stronger effect = lower value 1.01 | locus YBR009C, strain hhf1, stronger effect = lower value 1 | locus YBR021W, strain FUR4, stronger effect = lower value 1.01 | locus YBR023C, strain chs3, stronger effect = lower value 1 | locus YBR171W, strain sec66, stronger effect = lower value 1.02 | locus YBR229C, strain ROT2, stronger effect = lower value 0.987 | locus YBR231C, strain swc5, stronger effect = lower value 1.02 | locus YBR279W, strain paf1, stronger effect = lower value 1.01 | locus YCL011C, strain gbp2, stronger effect = lower value 1.01 | locus YCL016C, strain dcc1, stronger effect = lower value 1.02 | locus YCL029C, strain bik1, stronger effect = lower value 0.965 | locus YCL061C, strain MRC1, stronger effect = lower value 1.02 | locus YCL069W, strain vba3, stronger effect = lower value 1.01 | locus YCR088W, strain abp1, stronger effect = lower value 0.997 | locus YDL005C, strain med2, stronger effect = lower value 1.02 | locus YDL035C, strain GPR1, stronger effect = lower value 0.98 | locus YDL040C, strain nat1, stronger effect = lower value 1.02 | locus YDL074C, strain BRE1, stronger effect = lower value 0.962 | locus YDL101C, strain DUN1, stronger effect = lower value 0.978 | locus YDL134C, strain PPH21, stronger effect = lower value 1.01 | locus YDL185W, strain tfp1, stronger effect = lower value 0.925 | locus YDL192W, strain arf1, stronger effect = lower value 0.971 | locus YDR001C, strain nth1, stronger effect = lower value 1.01 | locus YDR069C, strain doa4, stronger effect = lower value 1.01 | locus YDR101C, strain arx1, stronger effect = lower value 0.957 | locus YDR137W, strain rgp1, stronger effect = lower value 0.927 | locus YDR150W, strain NUM1, stronger effect = lower value 0.99 | locus YDR159W, strain sac3, stronger effect = lower value 1.01 | locus YDR162C, strain NBP2, stronger effect = lower value 0.981 | locus YDR195W, strain ref2 0.997 | locus YDR297W, strain sur2, stronger effect = lower value 1.01 | locus YDR318W, strain mcm21, stronger effect = lower value 0.975 | locus YDR334W, strain swr1, stronger effect = lower value 1.01 | locus YDR335W, strain msn5, stronger effect = lower value 1.01 | locus YDR388W, stronger effect = lower value 0.991 | locus YDR392W, strain spt3, stronger effect = lower value 0.957 | locus YDR502C, strain sam2, stronger effect = lower value 1 | locus YEL003W, strain gim4, stronger effect = lower value 1 | locus YEL037C, strain rad23, stronger effect = lower value 1.01 | locus YEL061C, strain CIN8 (second series), stronger effect = lower value 1.01 | locus YEL061C, strain CIN8, stronger effect = lower value 0.988 | locus YER015W, strain faa2, stronger effect = lower value 0.991 | locus YER016W, strain bim1, stronger effect = lower value 0.946 | locus YER110C, stronger effect = lower value 0.997 | locus YER111C, strain swi4, stronger effect = lower value 1.01 | locus YER155C, strain BEM2 (second series), stronger effect = lower value 0.966 | locus YER155C, strain BEM2, stronger effect = lower value 1.01 | locus YER167W, strain BCK2, stronger effect = lower value 0.992 | locus YFR010W, strain ubp6, stronger effect = lower value 1.02 | locus YGL078C, strain dbp3, stronger effect = lower value 0.993 | locus YGL086W, strain mad1, stronger effect = lower value 0.993 | locus YGL167C, strain pmr1, stronger effect = lower value 1.02 | locus YGL173C, strain kem1, stronger effect = lower value 1.01 | locus YGL227W, strain vid30, stronger effect = lower value 1.01 | locus YGL240W, strain doc1, stronger effect = lower value 1.03 | locus YGL248W, strain PDE1, stronger effect = lower value 0.979 | locus YGL253W, strain hxk2, stronger effect = lower value 1.01 | locus YGR078C, strain PAC10, stronger effect = lower value 0.928 | locus YGR135W, strain pre9, stronger effect = lower value 0.987 | locus YGR229C, strain SMI1, stronger effect = lower value 0.947 | locus YGR252W, strain gcn5, stronger effect = lower value 1.11 | locus YHR013C, strain ard1, stronger effect = lower value 1.02 | locus YHR027C, strain rpn1, stronger effect = lower value 1.01 | locus YHR030C, strain SLT2, stronger effect = lower value 0.994 and 0.979 | locus YHR079C, strain IRE1 (second series), stronger effect = lower value 0.982 | locus YHR079C, strain IRE1, stronger effect = lower value 0.978 | locus YHR094C, strain hxt1, stronger effect = lower value 0.992 | locus YHR129C, strain ARP1, stronger effect = lower value 0.982 | locus YHR142W, strain chs7, stronger effect = lower value 1.05 | locus YHR200W, strain rpn10, stronger effect = lower value 0.97 | locus YIL066C, strain RNR3, stronger effect = lower value 0.948 | locus YIL073C, strain SPO22, stronger effect = lower value 0.945 | locus YIL125W, strain kgd1, stronger effect = lower value 0.989 | locus YIR030C, strain dcg1, stronger effect = lower value 1 | locus YJL092W, strain hpr5, stronger effect = lower value 1.01 | locus YJL095W, strain BCK1 (second series), stronger effect = lower value 1.02 | locus YJL095W, strain BCK1, stronger effect = lower value 0.899 and 0.972 | locus YJL115W, strain asf1, stronger effect = lower value 1.03 | locus YJL129C, strain trk1, stronger effect = lower value 1.04 | locus YJL134W, strain LCB3, stronger effect = lower value 0.992 | locus YJL154C, strain vps35, stronger effect = lower value 1.04 | locus YJL164C, strain tpk1, stronger effect = lower value 0.983 | locus YJL166W, strain qcr8, stronger effect = lower value 1.02 | locus YJL168C, strain set2, stronger effect = lower value 0.982 | locus YJL187C, strain SWE1 (second series), stronger effect = lower value 0.929 | locus YJR043C, strain POL32, stronger effect = lower value 0.923 | locus YJR066W, strain TOR1, stronger effect = lower value 0.913

Source: PubChem BioAssay AID1159580 (chemical genetic matrix, 2015)
